Screens: PubChem BioAssay, Fisher Drug Discovery Resource Center
Rows were chosen to be rich in hits. Some 0.24% of all compounds tested hit in one or more screens of this group.
NPYLR7 ag = activates Aedes aegypti NPYLR7 receptor | HEK293T NPYLR7/Galpha15, GCaMP6s calcium fluorescence | activation, % at 10 µM | actives 0.15% (n = 270,000) | AID 1259423; in the data active means activation above about 40%;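 further: 0% = vehicle and 100% = reference agonist at the receptor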
mcGAS lum = mouse cGAS inhibition by luminescence. Q8C6L5. recombinant cGAS, Kinase-Glo ATP depletion luminescence. inhibition, % at 12.5 µM. actives 0.15% (n = 160,000). AID 1259399;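 further: 0% = negative control wells and 100% = reference inhibitor with no enzyme activity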
Target sequence (Q8C6L5 whole entry, looked up): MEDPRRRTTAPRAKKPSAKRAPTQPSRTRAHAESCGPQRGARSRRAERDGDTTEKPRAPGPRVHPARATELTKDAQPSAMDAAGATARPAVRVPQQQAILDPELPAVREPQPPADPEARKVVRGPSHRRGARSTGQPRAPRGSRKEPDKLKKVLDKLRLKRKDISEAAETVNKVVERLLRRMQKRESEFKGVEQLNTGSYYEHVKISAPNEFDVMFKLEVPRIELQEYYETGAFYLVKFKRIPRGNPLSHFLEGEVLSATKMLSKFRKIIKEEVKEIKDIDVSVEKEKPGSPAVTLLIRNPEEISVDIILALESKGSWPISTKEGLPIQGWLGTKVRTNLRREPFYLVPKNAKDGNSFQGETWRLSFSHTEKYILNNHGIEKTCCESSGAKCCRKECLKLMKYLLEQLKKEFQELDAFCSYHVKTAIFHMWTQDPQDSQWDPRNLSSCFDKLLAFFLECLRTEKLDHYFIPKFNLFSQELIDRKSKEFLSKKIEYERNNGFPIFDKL
hcGAS lum = inhibitors of human cGAS | actives 0.081% (n = 290,000) | recombinant h-cGAS, ATP depletion, Kinase-Glo luminescence | Q8N884 | inhibition, % at 12.5 µM;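 further: 0% = vehicle reaction and 100% = reaction without DNA for no activity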
* marks the source's active call; other numbers are inactive results; . = no result given; + = active, no number; ! = not active in a repeat. Unless noted, no stated cut-off is given here; in the data, active means inhibition above about 40%; inactive means the rest.

SMILES	NPYLR7 ag	mcGAS lum	hcGAS lum
CCOc1cc2c(cc1C=C(C#N)C#N)OC(C)C2 (stereo not drawn)	95.4*	.	-5.0
CCCCN(Cc1cccn1Cc1cccc(C)c1)C(=O)CN(CC(C)C)C(=O)c1ccc(Cl)cc1Cl	-5.0	-3.7	-0.2
COc1ccc(/C=C2\SC(=S)N(C(C)C(=O)O)C2=O)cc1OC (stereo not drawn)	-3.4	-7.4	-1.0
O=C1O[C@@H]2CN(c3nccc4ccccc34)C[C@@H]2N1CCc1cccc(Cl)c1	-6.1	1.0	-1.7
CC1C(=O)N(c2ccccc2-c2ccccc2)CCN1C(=O)c1ccc(Cl)cc1Cl (stereo not drawn)	-3.5	-6.4	-5.3
COc1ccc(-n2ccnc2-c2cccc(OC)c2OC)cn1	-0.2	0.4	-3.9
COc1ccc(C)cc1-n1c(Cn2ccnc2)nnc1SCC(=O)O	13.4	.	-3.9
CN(Cc1ccc(-c2ccc(Cl)cc2)o1)C(=O)CCl	6.1	49.8*	-4.7
Cc1cccc(OCc2nc(CN(CCN(C)C)C(=O)c3ccccc3F)cs2)c1C	10.7	-3.1	-5.2
CC(=O)OC[C@H]1O[C@@H](Oc2cc(OC(C)=O)c3c(=O)cc(-c4ccc(OC(C)=O)cc4)oc3c2)[C@H](OC(C)=O)[C@@H](OC(C)=O)[C@@H]1OC(C)=O	-3.2	.	-3.7
CCOc1ccc(-c2cc3c(=O)n(CC(=O)NCc4cccc(OC)c4)ncn3n2)cc1	-12.2	-1.1	-2.5
O=C1C(Cl)=CC(=NS(=O)(=O)c2ccccc2)C(Cl)=C1Cl	-7.3	59.3*	58.6*
NCCc1ccc(O)c(O)c1	10.4	-7.6	-8.7
O=C1/C(=C/c2cc3cc(Br)ccc3o2)Oc2c1ccc(O)c2CN1CCCC1	20.1	-7.7	-7.7
C=CCOCC(O)CN(Cc1ccc(F)cc1)Cc1cccc(OC)c1 (stereo not drawn)	22.4	-3.9	-9.8
CCn1cc(C(CC(=O)N2CCN(Cc3ccc4c(c3)OCO4)CC2)c2cc(OC)cc(OC)c2)c2ccccc21 (stereo not drawn)	.	74.5*	-12.7
C=CCN1C(=O)/C(=C\c2ccc(O)cc2)SC1=S	54.9*	-6.1	-7.5
N#CCCNN=Cc1cc(I)c(O)c(I)c1	-1.0	99.0*	54.7*
CCCCC(O)CN1CCc2nc(Cc3cccc(C)c3)[nH]c(=O)c2C1 (stereo not drawn)	2.6	-6.4	-6.9
CN1C(=O)C(=Cc2ccc(O)cc2)SC1=S	17.5	.	4.2
CC(NCCC(c1ccccc1)c1ccccc1)c1ccccc1 (stereo not drawn)	58.9*!	-4.6	-4.5
COc1ccc(C(=O)CSc2nc(N)c(NC(=O)c3ccccc3)c(=O)[nH]2)cc1	-1.7	-8.4	-6.2
CCOc1cc2c(cc1N)OC(C)C2 (stereo not drawn)	-2.3	-5.1	-0.6
CC(=O)NC1CCN(Cc2cccc(C(=O)Nc3ncc(C)s3)c2)C1 (stereo not drawn)	9.1	-14.0	-1.2
CCOC(=O)c1c(-c2ccc(C)cc2)csc1N=Cc1nc(-c2ccccc2)oc1O	2.9	-7.3	-6.6
SMILES	NPYLR7 ag	mcGAS lum	hcGAS lum
COc1ccc(CCNC(=O)c2ccccc2N2CCC(NC(=O)c3ccc(OC)c(OC)c3)CC2)cc1OC	7.5	-2.5	-0.4
CN(CC1COc2ccccc2O1)C(=O)CCl (stereo not drawn)	-5.3	53.9*	-7.2
CN(CC1COc2ccccc2O1)C(=O)CN1C(=O)c2ccccc2S1(=O)=O (stereo not drawn)	2.5	.	-6.5
O=c1c(-c2ccccc2)coc2cc(O)cc(O)c12	-11.0	.	70.4*
N#Cc1ccc(-c2cc(C3(CNCc4ccc(F)c(F)c4)CC3)ccn2)cc1	14.6	-8.1	-6.2
O=C(CCl)N1CCCc2cc([N+](=O)[O-])ccc21	2.5	95.8*	1.1
O=C(c1cc2ccccc2oc1=O)N1CCCC(Nc2ccc(F)cc2)C1 (stereo not drawn)	18.3	-12.3	-7.9
Cc1ccc(/C=C2\SC(=S)N(CCC(=O)O)C2=O)cc1	-3.4	-1.3	3.7
CCC(C)N(Cc1ccncc1)Cc1ccc(NC(C)=O)cc1 (stereo not drawn)	20.5	.	-7.8
O=C(COc1ccccc1)N1CCCC(CNS(=O)(=O)c2cccs2)C1 (stereo not drawn)	56.7*!	-2.3	-7.6
O=[N+]([O-])c1c[n+]([O-])n(-c2cccc(Cl)c2)n1	74.3*	-1.5	2.7
C=CCCC(O)CNc1ccc(-n2nc(OCCOCC)nc2-c2ccccc2C)cc1 (stereo not drawn)	-1.2	0.4	52.1*
O=C(Cn1c(C(F)(F)F)nc2ccccc21)NCCc1ccccc1	1.1	-4.8	-2.1
CCOc1cc(/C=C2\SC(=S)N(NC(=O)c3ccccc3O)C2=O)ccc1O	59.1*	8.3	-7.9
COc1ccc2c(c1OC)C(=O)N(c1cccc(Cl)c1)C2=O	9.8	.	-7.3
CCOc1ccc(NC(C)=O)cc1	71.1*!	.	-4.2
O=C(c1ccc([N+](=O)[O-])cc1)N1CCCc2ccccc21	3.9	.	-5.6
CCN1C(=O)/C(=C\c2ccc(-c3ccccc3C(=O)O)o2)N(CC)C1=S	-0.6	-7.7	-7.4
CN(C)C(=O)C1CCCN(CCCOc2ccccc2)C1 (stereo not drawn)	4.1	-10.2	-6.7
CCOc1ccc(-c2cc(-c3nc(-c4ccc(OC)cc4)no3)[nH]n2)cc1	3.4	-8.4	-8.1
CC1C(=O)N(c2cccc(F)c2)CCN1C(=O)C1CC1 (stereo not drawn)	43.9*	-0.5	1.6
CCn1c(=O)c2c(nc(/C=C/c3ccc(OC)c(OC)c3)n2C)n(CC)c1=O	84.5*	-10.1	-7.0
CCn1c(C2CCCN(Cc3cc(C(C)(C)C)n[nH]3)C2)n[nH]c1=O (stereo not drawn)	.	.	1.0
Cc1nc2nc(-c3cc(Cl)ccc3O)cc(C(=O)O)c2[nH]1	-1.6	51.3*	9.0
CCOc1cccc(C=C2Oc3cc(O)ccc3C2=O)c1OC	69.7*	.	-3.6
SMILES	NPYLR7 ag	mcGAS lum	hcGAS lum
CSCCC(C(=O)O)N1C(=O)/C(=C/c2ccc(O)cc2)SC1=S (stereo not drawn)	74.4*	0.6	-1.8
CCOC(=O)CCC(=O)N(CC(=O)N1CC(=O)N(c2ccc(OC)cc2)C1)CC(C)C	9.8	-4.1	-6.5
Cc1nc2nc(-c3cccc(Cl)c3)cc(C(=O)O)c2[nH]1	-2.4	-2.3	-4.5
COc1ccccc1-c1cc(C(=O)NCCCN2CCOCC2)n2nc(-c3ccc(Cl)cc3)cc2n1	16.9	41.7*	-1.5
CC(C)Oc1nc(-c2ccco2)n(-c2ccc(N)cc2)n1	-1.1	.	-5.4
CC1C(=O)N(c2cccc(F)c2)CCN1C(=O)C1CCCC1 (stereo not drawn)	-3.4	-6.0	-7.3
Cc1cccc(NC(=O)Nc2ccc(Nc3cc(-n4ccnc4)ncn3)cc2)c1	-13.7	-9.0	-3.7
O=C(O)c1cccnc1S(=O)(=O)C(F)(F)F	9.8	.	-8.2
C=C(C)Cn1c(C(=O)N2CCN(C(=O)CCC(=O)OCC)C(C)C2)cc2ccoc21 (stereo not drawn)	56.9*	-6.5	-10.1
Cc1csc(-c2cc3ccc(O)c(CN4CCN(CCO)CC4)c3oc2=O)n1	69.1*	.	-2.7
CN(C)C1(CNC(=S)NCc2ccc3c(c2)OCO3)CCCCC1	1.4	-16.1	-6.4
Cc1ccc(Cc2nsc(N3CCN(C(=O)c4cccc(Br)c4)C(C)C3)n2)cc1 (stereo not drawn)	3.3	-4.2	-4.0
